These results are taken from PubChem BioAssay AID1347414 (National Center for Advancing Translational Sciences (NCATS), 2020).

Values joined by “and” are separate entries in the source; they are usually repeats but may differ in a detail not shown here. Equal entries are not always repeated. Results filed as inconclusive are left out. Active and inactive are the calls of the source. Calls come from the whole dose curve; as a rule, active = well fitted inhibition curve with a large enough effect; inconclusive = small, poorly fitted or top-dose-only effect; inactive = no such curve, though single readings can be large or run the other way.
Potency is the fitted concentration of half-maximal effect.

The nature of the assay: qHTS to identify inhibitors of the type 1 interferon - major histocompatibility complex class I in skeletal muscle: Secondary screen by immunofluorescence. Note: nearly all actives have a fitted effect of over 70% in size. As to conditions: C25cl48 myoblasts, IFN-b induced HLA-ABC immunofluorescence, 24 h; series mostly up to 49.8 µM. From the text:
Assay Submitter (PI): Travis B. Kinder Ph.D. & James Inglese Ph.D. Assay Development and Screening Technology Laboratory (ADST) National Center for Advancing Translational Sciences (NCATS), Rockville, MD National Institute of Health (NIH), Bethesda, Maryland Idiopathic inflammatory myopathies, collectively referred to as myositis, are a group of rare autoimmune diseases characterized by skeletal muscle inflammation, weakness, and usually accompanied by systemic pathologies of the skin, lungs, or vasculature. Current immunosuppressive therapies and glucocorticoids are often not curative and are accompanied by harsh side effects, especially in children with juvenile myositis. We initiated a drug repurposing and development program to identify more targeted, less toxic therapeutics to treat myositis. Although its cause is not known, muscle from a subset of patients have an abundance of the inflammatory type 1 interferon (IFN) and a down-stream product major histocompatibility complex class I (MHC class I), which are both thought to contribute to damage and weakness. We conducted quantitative high throughput screening (qHTS) on 6,576 compounds (4,679 unique) through a series of cell-based assays to identify those that inhibit the IFN-stimulated expression of MHC class I in muscle precursor cells (myoblasts). The compound identification and evaluation strategy utilized a primary screen with reporter-tagged MHC class I in genome-engineered myoblasts, ATP content counter screen for viability, HLA-ABC immunofluorescence secondary screen, and HLA-B RT-qPCR tertiary screen. To verify activity of compounds identified by qHTS in HLA-B HiBit reporter cells, compounds were assayed by high throughput HLA-ABC immunofluorescence. Briefly, 216 compounds identified from primary and counter screening as inhibitory with minimal cytotoxicity were dispensed into black/clear bottom […] using acoustic dispensing in an 11-point, 1:3 titration with a high final concentration of 50 uM. Normal immortalized human myoblasts C25cl48 were added to the plates with 4.0 ng/ml human IFN-beta for 24 hours, fixed, stained by immunofluorescence for HLA-ABC protein, nuclei, and cell body, and analyzed by laser scanning cytometry as described by Auld et al., 2006. References: Auld DS, Johnson RL, Zhang Y, Veith H, Jadhav A, Yasgar A, Simeonov A, Zheng W, Martinez ED, Westwick JK, Austin CP, Inglese J. 2006. Fluorescent protein-based cellular assays analyzed by laser-scanning microplate cytometry in 1536-well plate format. Methods Enzymol 414:566-89. doi:10.1016/S0076-6879(06)14029-X
PROTOCOL TABLE (as described by Inglese et al., 2007) SEQUENCE No. (e.g., 1, 2, 3, etc.); […] (e.g., Cells, Incubation, Reagent, etc.); VALUE; DESCRIPTION 0; Compounds; 25 nl; Follow-up compounds dispensed at 25 nl/well with Labcyte Echo 655 acoustic dispenser in triplicate Aurora ChemLib 1536K black/clear bottom, low base, TC 1536-well plates (00019324). Also dispensed 25 nl/well DMSO control, ruxolitinib IFN-b inhibitor control titration, and digitonin cytotoxic control 1a; Cells; 5 uL; Multidrop Combi (Thermo Scientific) to seed 125 cells/well into eight plates in 5 ul/well of iHSKM growth medium (GM) without dexamethasone into columns 1+2. Add metal lids with gas-exchange holes 1b; Cells; 5 uL; Multidrop Combi (Thermo Scientific) to seed 125 cells/well into eight plates in 5 ul/well of iHSKM GM without dexamethasone + 4 ng/ml IFN-b into columns 3 - 48. […]
(In qHTS, concentration-response curves come from the screen itself.)
Turning to `CC(C)(C)c1cc(C=C(C#N)C#N)cc(C(C)(C)C)c1O`, the Potency entry was “inactive”.

Regarding `C/C(=C\c1csc(C)n1)[C@@H]1C[C@@H]2O[C@]2(C)CCC[C@H](C)[C@H](O)[C@@H](C)C(=O)C(C)(C)[C@@H](O)CC(=O)O1`, the Potency entry was “inactive”. The result for `O=C1/C(=C\c2ccccc2)C[C@@]2(O)[C@H]3Cc4ccc(O)c5c4[C@@]2(CCN3CC2CC2)[C@H]1O5` reads 2290 nM (active); that for `COc1cccc2c1C(=O)c1c(O)c3c(c(O)c1C2=O)C[C@@](O)(C(=O)CO)CC3OC1CC(N2CCOC(OC)C2)C(O)C(C)O1` (stereo not given in full), 57.6 nM (active). Consider `CC(C)[C@]12O[C@H]1[C@@H]1O[C@]13[C@]1(O[C@H]1C[C@H]1C4=C(CC[C@@]13C)C(=O)OC4)[C@@H]2O`, for which the Potency is 91.4 nM (active). The result for `O=c1[nH]c2ccc(Cl)cc2c(N[C@@H]2CN3CCC2CC3)c1-c1nc2ccccc2[nH]1` reads 1620 nM (active); that for `Cc1[nH]nc2ccc(-c3cncc(OC[C@@H](N)Cc4c[nH]c5ccccc45)c3)cc12`, 230 nM (active); that for `CC1(C)CC[C@]2(NC(=O)C(C)(F)F)CC[C@]3(C)[C@H](C(=O)C=C4[C@@]5(C)C=C(C#N)C(=O)C(C)(C)[C@@H]5CC[C@]43C)[C@@H]2C1`, 3240 nM (active). With `CC1=C(O)C(=O)C=C2C1=CC=C1[C@@]2(C)CC[C@@]2(C)[C@@H]3C[C@](C)(C(=O)O)CC[C@]3(C)CC[C@]12C`, the Potency is 1150 nM (active). For the compound `O=[N+]([O-])/C=C/c1ccc2c(c1)OCO2`, the Potency is 18200 nM (active). The result for `Cc1[nH]ncc1-c1cc2nc([C@@H]3CC4CCN3CC4)[nH]c(=O)c2s1` reads 3640 nM (active); that for `C[C@@H]1O[C@@H](O[C@@H]2C=C3CC[C@@H]4[C@H](CC[C@]5(C)[C@@H](c6ccc(=O)oc6)CC[C@]45O)[C@@]3(C)CC2)[C@H](O)[C@H](O)[C@H]1O`, 36.4 nM (active). Turning to `C[C@@H]1O[C@@H](O[C@H]2C[C@@H](O)[C@]3(CO)[C@H]4[C@H](O)C[C@]5(C)[C@@H](C6=CC(=O)OC6)CC[C@]5(O)[C@@H]4CC[C@]3(O)C2)[C@H](O)[C@H](O)[C@H]1O`, the Potency is 64.7 nM (active).

Consider `C/C1=C/C[C@@H](/C(C)=C/c2csc(C)n2)OC(=O)C[C@H](O)C(C)(C)C(=O)[C@H](C)[C@@H](O)[C@@H](C)CCC1`, for which the Potency entry was “inactive”. The result for `CC(C)[C@]12O[C@H]1[C@@H]1O[C@@]13[C@@]1(C)CCC4=C(COC4=O)[C@@H]1C[C@@H]1O[C@@]13C2=O` reads 162 nM (active); that for `CC[C@@]1(O)C(=O)OCc2c1cc1n(c2=O)Cc2cc3ccccc3nc2-1`, 1.62 µM (active) and 2.05 µM (active); that for `CC(=O)OC[C@H]1O[C@@H]([S-])[C@H](OC(C)=O)[C@@H](OC(C)=O)[C@@H]1OC(C)=O.CC[PH+](CC)CC.[Au]`, 576 nM (active). The result for `COC(=O)[C@]12CCC(C)(C)C[C@H]1[C@H]1C(=O)C=C3[C@@]4(C)C=C(C#N)C(=O)C(C)(C)[C@@H]4CC[C@@]3(C)[C@]1(C)CC2` reads 3640 nM (active). The result for `COC(=O)[C@@]12OC[C@]34[C@H]([C@@H](O)[C@@H]1O)[C@@]1(C)CC(=O)C(O)=C(C)[C@@H]1C[C@H]3OC(=O)[C@H](OC(=O)/C=C(\C)C(C)C)[C@@H]24` reads 36.4 nM (active). Turning to `Cc1sc2c(c1C)C(c1ccc(Cl)cc1)=N[C@@H](CC(N)=O)c1nnc(C)n1-2`, the Potency was 162 nM (active).
